Results reported in PubChem BioAssay (NCI).
This is part of a sample that, as a whole, favours compounds with a hit. Of some 79,000 tested, about 15% had one in any assay. Values without a mark were called inactive. Calls of active or inactive are those of the source. No stated cut-off is given here; in the data, active means growth inhibition above about 70%; inactive means the rest.

Key:
[1] = NCI Yeast Anticancer Drug Screen. Data for the wt2 strain (AID 169);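 further: 0% = growth of vehicle-treated yeast cultures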; conditions: S. cerevisiae wt2 strain growth inhibition, active compounds read high
How it was run: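 Steps: yeast strain treated with compound; growth recorded; inhibition calculated relative to cultures given vehicle alone.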

[2] = NCI Yeast Anticancer Drug Screen. Data for the mlh1 strain (AID 171);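 further: 0% = growth of vehicle-treated control cultures of the same strain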; conditions: S. cerevisiae mlh1 strain growth inhibition, active compounds read high
How it was run: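 Yeast screen: mutant strain plus compound, growth scored against vehicle control wells.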

[3] = NCI Yeast Anticancer Drug Screen. Data for the sgs1 strain (AID 173);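 further: 0% = growth of vehicle-only control cultures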; conditions: S. cerevisiae sgs1 mutant, active compounds read high
How it was run: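 Inhibition of yeast growth served as the measure. The mutant strain was treated with each compound, and growth was normalised to cultures receiving vehicle alone.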

[4] = NCI Yeast Anticancer Drug Screen. Data for the mlh1 rad18 strain (AID 175); conditions: S. cerevisiae mlh1 rad18 strain growth inhibition, active compounds read high
How it was run: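 Compound-treated yeast growth, normalised to vehicle controls. Strain bears defined DNA repair mutations.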

[5] = NCI Yeast Anticancer Drug Screen. Data for the rad18 strain (AID 177); conditions: S. cerevisiae rad18 mutant growth inhibition, active compounds read high
How it was run: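 Inhibition values reflect reduced yeast growth compared with vehicle-treated controls, using a strain engineered with a DNA damage repair defect.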

[6] = NCI Yeast Anticancer Drug Screen. Data for the rad52 strain (AID 147);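 further: 0% = growth of vehicle-treated control cultures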; conditions: S. cerevisiae rad52 mutant growth inhibition, active compounds read high
How it was run: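 Genetically altered yeast (DNA damage repair defect) treated with compound; inhibition calculated relative to vehicle.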

[7] = NCI Yeast Anticancer Drug Screen. Data for the wt1 strain (AID 149);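 further: 0% = growth of vehicle-treated wt1 cultures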; conditions: S. cerevisiae wt1 strain (SPY 50644) growth inhibition, active compounds read high
How it was run: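 Yeast wt1 strain exposed to compounds; growth inhibition measured relative to vehicle-treated controls.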

[8] = NCI Yeast Anticancer Drug Screen. Data for the rad50EPP+ strain (AID 151);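 further: 0% = growth of vehicle-treated control cultures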; conditions: S. cerevisiae rad50 mutant strain, active compounds read high
How it was run: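 Strain rad50EPP+; compound exposure; % growth inhibition vs vehicle.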

[9] = NCI Yeast Anticancer Drug Screen. Data for the mgt1 strain (AID 153); conditions: S. cerevisiae mgt1 mutant growth inhibition, active compounds read high
How it was run: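 Read-out: yeast growth inhibition vs vehicle control. Strain mgt1, drawn from a panel altered in DNA damage repair or cell cycle control.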

[10] = NCI Yeast Anticancer Drug Screen. Data for the rad50 strain (AID 155);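 further: 0% = growth of vehicle-only cultures of the same strain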; conditions: S. cerevisiae rad50 strain growth inhibition, active compounds read high
How it was run: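 Yeast carrying a defined DNA repair defect were exposed to test compounds, and growth was compared with vehicle-treated controls to give percent inhibition.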

[11] = NCI Yeast Anticancer Drug Screen. Data for the mec2-1 strain (AID 157); conditions: S. cerevisiae mec2-1 strain, active compounds read high
How it was run: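 Cells of the genetically defined mec2-1 yeast strain are incubated with test compound. Inhibition of growth is calculated against vehicle-treated controls.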

[12] = NCI Yeast Anticancer Drug Screen. Data for the rad14 strain (AID 159);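 further: 0% = growth of vehicle-treated control cultures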; conditions: S. cerevisiae rad14 strain growth inhibition, active compounds read high
How it was run: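 Yeast cells carrying a defined DNA-repair defect were exposed to compounds, and growth inhibition was calculated relative to vehicle-treated control cultures.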

[13] = NCI Yeast Anticancer Drug Screen. Data for the sgs1 mgt1 strain (AID 161);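 further: 0% = growth of cultures given vehicle only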; conditions: S. cerevisiae sgs1 mgt1 strain, active compounds read high
How it was run: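 Mutant yeast exposed to compound; growth scored against vehicle-only wells.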

[14] = NCI Yeast Anticancer Drug Screen. Data for the CLN2oe strain (AID 163);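 further: 0% = growth of vehicle-only control cultures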; conditions: S. cerevisiae CLN2oe strain, active compounds read high
How it was run: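 Strain altered in cell-cycle control, incubated with compound; growth compared to solvent-treated controls.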

[15] = NCI Yeast Anticancer Drug Screen. Data for the cln2 rad14 strain (AID 165);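 further: 0% = growth equal to vehicle treated cultures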; conditions: S. cerevisiae cln2 rad14 strain, active compounds read high
How it was run: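 The screen exposed genetically defined yeast (cln2 rad14) to test compounds and scored growth inhibition relative to vehicle-treated controls.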

[16] = NCI Yeast Anticancer Drug Screen. Data for the bub3 strain (AID 167); conditions: S. cerevisiae bub3 mutant strain, active compounds read high
How it was run: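 Compounds were applied to a genetically altered yeast strain carrying a cell-cycle control defect. Growth inhibition was scored against vehicle-treated controls.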

[17] = at 5.0 µM (retest, dose inferred, filed as 0.5)
[18] = at 50.0 µM (retest, dose inferred, filed as 5.0)

`CCCC/C=C1\CCC(CN2CCCC2)C1=O` (stereo unspecified) gave a growth inhibition ([1]; at 1.2 µM) of -33%, a growth inhibition ([1]; at 3.7 µM) of -17% and a growth inhibition ([1]; at 11.0 µM) of -3%. For the same compound, the growth inhibition ([1]; at 33.0 µM) was 20%, the growth inhibition ([1]; at 100.0 µM) was 74% (active) and the growth inhibition ([2]; at 1.2 µM) was 22%. For the same compound, the growth inhibition ([2]; at 3.7 µM) was 36%, the growth inhibition ([2]; at 11.0 µM) was 56% and the growth inhibition ([2]; at 33.0 µM) was 76% (active). For the same compound, the growth inhibition ([2]; at 100.0 µM) was 97% (active), the growth inhibition ([3]; at 1.2 µM) was -1% and the growth inhibition ([3]; at 3.7 µM) was 22%. For the same compound, the growth inhibition ([3]; at 11.0 µM) was 44%, the growth inhibition ([3]; at 33.0 µM) was 67% and the growth inhibition ([3]; at 100.0 µM) was 94% (active). The growth inhibition [4, 17] was 41%, the growth inhibition [4, 18] was 80% (active) and the growth inhibition ([4]; at 50.0 µM) was 73.5% (active). It also gave a growth inhibition ([5]; at 1.2 µM) of -3%, a growth inhibition ([5]; at 3.7 µM) of 15% and a growth inhibition ([5]; at 11.0 µM) of 34%. The growth inhibition ([5]; at 33.0 µM) was 65% and the growth inhibition ([5]; at 100.0 µM) was 92% (active).
With `CCN(CC)CCNc1ccc(C)c2sc3ccc(O)cc3c(=O)c12` the growth inhibition ([6]; at 1.2 µM) was 60%, the growth inhibition ([6]; at 3.7 µM) was 89% (active) and the growth inhibition ([6]; at 11.0 µM) was 94% (active). For the same compound, the growth inhibition ([6]; at 33.0 µM) was 98% (active), the growth inhibition ([6]; at 100.0 µM) was 99% (active) and the growth inhibition ([7]; at 1.2 µM) was -7%. The growth inhibition ([7]; at 3.7 µM) was -10%, the growth inhibition ([7]; at 11.0 µM) was 8% and the growth inhibition ([7]; at 33.0 µM) was 79% (active). For the same compound, the growth inhibition ([7]; at 100.0 µM) was 99% (active), the growth inhibition ([8]; at 1.2 µM) was 37% and the growth inhibition ([8]; at 3.7 µM) was 50%. For the same compound, the growth inhibition ([8]; at 11.0 µM) was 78% (active), the growth inhibition ([8]; at 33.0 µM) was 84% (active) and the growth inhibition ([8]; at 100.0 µM) was 98% (active). It also gave a growth inhibition ([9]; at 1.2 µM) of 7%, a growth inhibition ([9]; at 3.7 µM) of 27% and a growth inhibition ([9]; at 11.0 µM) of 23%. For the same compound, the growth inhibition ([9]; at 33.0 µM) was 89% (active), the growth inhibition ([9]; at 100.0 µM) was 99% (active) and the growth inhibition ([10]; at 1.2 µM) was 72% (active). The growth inhibition ([10]; at 3.7 µM) was 94% (active), the growth inhibition [10, 17] was 52% and the growth inhibition ([10]; at 11.0 µM) was 96% (active). The growth inhibition ([10]; at 33.0 µM) was 98% (active), the growth inhibition [10, 18] was 98% (active) and the growth inhibition ([10]; at 50.0 µM) was 90.3% (active). For the same compound, the growth inhibition ([10]; at 100.0 µM) was 99% (active), the growth inhibition ([11]; at 1.2 µM) was -1% and the growth inhibition ([11]; at 3.7 µM) was 17%. The growth inhibition [11, 17] was 4%, the growth inhibition ([11]; at 11.0 µM) was 36% and the growth inhibition ([11]; at 33.0 µM) was 91% (active). The growth inhibition [11, 18] was 98% (active), the growth inhibition ([11]; at 50.0 µM) was 92% (active) and the growth inhibition ([11]; at 100.0 µM) was 99% (active). For the same compound, the growth inhibition ([12]; at 1.2 µM) was 23%, the growth inhibition ([12]; at 3.7 µM) was 29% and the growth inhibition ([12]; at 11.0 µM) was 34%. The growth inhibition ([12]; at 33.0 µM) was 93% (active), the growth inhibition ([12]; at 100.0 µM) was 99% (active) and the growth inhibition [13, 17] was 9%. The growth inhibition [13, 18] was 99% (active), the growth inhibition ([13]; at 50.0 µM) was 91.7% (active) and the growth inhibition ([14]; at 1.2 µM) was 39%. The growth inhibition ([14]; at 3.7 µM) was 33%, the growth inhibition ([14]; at 11.0 µM) was 39% and the growth inhibition ([14]; at 33.0 µM) was 94% (active). The growth inhibition ([14]; at 100.0 µM) was 99% (active), the growth inhibition [15, 17] was 12% and the growth inhibition [15, 18] was 98% (active). For the same compound, the growth inhibition ([15]; at 50.0 µM) was 90.9% (active), the growth inhibition ([16]; at 1.2 µM) was -1% and the growth inhibition ([16]; at 3.7 µM) was 10%. For the same compound, the growth inhibition [16, 17] was -1%, the growth inhibition ([16]; at 11.0 µM) was 16% and the growth inhibition ([16]; at 33.0 µM) was 91% (active). For the same compound, the growth inhibition [16, 18] was 99% (active), the growth inhibition ([16]; at 50.0 µM) was 91.2% (active) and the growth inhibition ([16]; at 100.0 µM) was 99% (active). It also gave a growth inhibition ([1]; at 1.2 µM) of -20%, a growth inhibition ([1]; at 3.7 µM) of -18% and a growth inhibition ([1]; at 11.0 µM) of -17%. The growth inhibition ([1]; at 33.0 µM) was 98% (active), the growth inhibition ([1]; at 100.0 µM) was 98% (active) and the growth inhibition ([2]; at 1.2 µM) was 45%. For the same compound, the growth inhibition ([2]; at 3.7 µM) was 43%, the growth inhibition ([2]; at 11.0 µM) was 29% and the growth inhibition ([2]; at 33.0 µM) was 86% (active). For the same compound, the growth inhibition ([2]; at 100.0 µM) was 99% (active), the growth inhibition ([3]; at 1.2 µM) was 23% and the growth inhibition ([3]; at 3.7 µM) was 32%. The growth inhibition ([3]; at 11.0 µM) was 43%, the growth inhibition ([3]; at 33.0 µM) was 97% (active) and the growth inhibition ([3]; at 100.0 µM) was 99% (active). The growth inhibition [4, 17] was 12%, the growth inhibition [4, 18] was 99% (active) and the growth inhibition ([4]; at 50.0 µM) was 91% (active). The growth inhibition ([5]; at 1.2 µM) was 6%, the growth inhibition ([5]; at 3.7 µM) was 5% and the growth inhibition ([5]; at 11.0 µM) was 12%. For the same compound, the growth inhibition ([5]; at 33.0 µM) was 97% (active) and the growth inhibition ([5]; at 100.0 µM) was 99% (active).
